Values without a mark were called inactive.
Test system: Vero E6 infected with SARS-CoV-2
Assay: inhibition of SARS-CoV-2 cytopathic effect; higher = more antiviral protection, active = above 15
Details: 48 h

Compound	inhibition of SARS-CoV-2 cytopathic effect (1 nM) [%]	inhibition of SARS-CoV-2 cytopathic effect (8.33 nM) [%]	inhibition of SARS-CoV-2 cytopathic effect (100 nM) [%]	inhibition of SARS-CoV-2 cytopathic effect (833.33 nM) [%]	inhibition of SARS-CoV-2 cytopathic effect (10000 nM)
C[C@@H]1CCCN1CCc1cc2cc(-c3ccc(C#N)cc3)ccc2o1	-2.35	-2.18	1.55	-0.35	4.34%
CC(=O)c1ccc2c(c1)N(CCCN1CCN(CCO)CC1)c1ccccc1S2 [acetophenazine]	1.65	1.77	2.3	2.47	2.15%
Cc1ccc(CCCO)c(NCc2ccc3nc(NCCCN4CCOCC4)n(Cc4nc(C)ccc4O)c3c2)c1	0.48	-0.28	-0.6	-1.09	-1.76%
Clc1ccc(C2=CCC[C@H]3CC[C@@H]2N3)cn1	-2.02	2.33	-0.54	0.15	-1.94%
Nc1ccn([C@H]2C[C@H](O)[C@@H](CO)O2)c(=O)n1 [torcitabine]	-1.42	-0.61	0.39	-0.39	1.92%
CC(C)Oc1cccc(-n2c(CCc3c[nH]c4ccc(Br)cc34)nc3ccccc3c2=O)c1	-1.06	2.18	2.14	0.14	0.06%
O=S(=O)(O)c1ccc(O)cc1 [4-phenolsulfonic-acid]	-2.47	0.25	0.79	-2.18	-0.48%
O=C1Nc2ccc(Cl)cc2[C@@](C#CC2CC2)(C(F)(F)F)O1 [efavirenz]	-5.64	-1.07	0	-0.49	-1.92%
NC(=O)OCCCc1ccccc1 [phenprobamate]	0.89	0.93	-0.42	-2.45	-2.7%
O=C(/C=C/c1ccc(O)c(O)c1)O[C@H](Cc1ccc(O)c(O)c1)C(=O)O [rosmarinic-acid]	2.8	3.5	2.25	3.06	3.05%
CCC(=N\O)/C(C)=C/c1ccc(F)cc1	-0.84	-0.21	0.55	-0.42	-0.21%
CCCCCNCC(N)=O [milacemide]	1.56	-1.78	2.01	2.58	-0.4%
O=C1NC(=O)c2c1c1c3ccccc3n3c1c1c2c2ccccc2n1C1CCC3O1	0.12	2.27	-1.21	4.22	8.57%
CN[C@@H](C)CC1CCCCC1 [propylhexedrine]	-0.64	-5.27	-5.29	-6.1	-8.06%
COc1cc(/C=C/C(=O)CC(=O)/C=C/c2ccc(O)c(OC)c2)ccc1O [curcumin]	-1.79	-0.65	1.73	4.68	23.4% (active)
CCCCCn1cc(C(=O)NC23CC4CC(CC(C4)C2)C3)c(=O)c2cc(-c3ccccc3)ccc21	-3.48	-3	-0.96	-1.94	-5.93%
COC(=O)c1cc(OC)c2c(c1-c1c(C(=O)OC)cc(OC)c3c1OCO3)OCO2 [bifendate]	1.14	2.56	3.5	1.43	1.73%
NC(=O)N/N=C/c1ccc([N+](=O)[O-])o1 [nitrofurazone]	0.32	0.46	-1.2	-0.04	0.07%
COc1ccc(-c2oc3c(CC=C(C)C)c(O)cc(O)c3c(=O)c2O)cc1 [icaritin]	-1.11	0.17	0.02	-0.36	2.24%
CCCCCCCCCCCCCCCC[N+](C)(C)CCN(Cc1ccc(OC)cc1)c1ncccn1 [thonzonium]	-1.08	-1.07	3.19	-1.67	-15.8%

Source: the supplement of paper PMC13380429
